# The panel holds about 83,000 compounds, 20% with a hit somewhere; the sample as a whole holds those more often.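 Cells were grown in 96-well plates and exposed to the test compound at a single concentration for 48 hours; results are reported as percent growth, with values below 10 considered active.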 Activity calls are given as the source filed them.
# Test system: DU-145 prostate
# Experiment: NCI-60 one-dose screen, 48 h (100 = growth as untreated, 0 = no growth, -100 = all killed)
# Conditions: 10 µM
row,SMILES,growth
1,COCCCC/C(=N\OCCN)c1ccc(C(F)(F)F)cc1,123% (inactive)
2,CC(C)(C)c1cc(O)c(C(C)(C)C)cc1O,108% (inactive)
3,CCCNc1ccc(C2=NCCCN2)cc1,103% (inactive)
4,O=[N+]([O-])c1ccc(O)c(S(=O)(=O)O)c1,110% (inactive)
5,O=C(O)c1cccc([N+](=O)[O-])c1O,109% (inactive)
6,C/C=C/CC(C)C(O)C1C(=O)NC(CC)C(=O)N(C)CC(=O)N(C)C(CC(C)C)C(=O)NC(C(C)C)C(=O)N(C)C(CC(C)C)C(=O)NC(C)C(=O)NC(C)C(=O)N(C)C(CC(C)C)C(=O)N(C)C(CC(C)C)C(=O)N(C)C(C(C)C)C(=O)N1C (centres undefined),39% (inactive)
7,O=C(CC(=O)c1ccccc1O)c1ccccc1,91.8% (inactive)
8,CCCCCCCCCCCCCCCCC1CC(=O)OC1=O (centres undefined),121% (inactive)
9,O=C1c2ccccc2C(=O)N1OCc1ccccc1,112% (inactive)
10,C[C@@H](c1ccccc1)[C@@H](C(=O)O)c1ccccc1,114% (inactive)
11,CC(=O)C1CCCCC1,111% (inactive)
12,CC(C)COC(=O)COC(=O)OCCOCCOC(=O)OCC(=O)OCC(C)C,95.3% (inactive)
13,O=C(O)CCCc1ccccc1,119% (inactive)
14,COc1cc(OC)c2ccc(=O)oc2c1,102% (inactive)
15,Cc1cc(=O)[nH]c(NN=C2CCCC2)n1,112% (inactive)
16,CCCC(=O)c1cc(C)ccc1OC,119% (inactive)
17,Nc1ccc(NC(=O)c2cccc(N)c2)cc1,108% (inactive)
18,O=C(N/N=C/c1ccccc1O)Nc1nn[nH]n1,116% (inactive)
19,CCOC(=O)/C(C#N)=C/c1cccc(C)c1,107% (inactive)
20,c1ccc(/C(=N\N=C(/c2ccccc2)c2cccs2)c2cccs2)cc1,105% (inactive)
21,Nc1ccccc1C(=O)Nc1ccc(Cl)cc1Cl,106% (inactive)
22,CC1=CC(=O)c2ccccc2C1=O,113% (inactive)
23,COC(=O)Nc1nc2ccc(C(=O)c3cccs3)cc2[nH]1,-1.55% (active)
24,CC1=C(/C=C/C(C)=C/C=C/C(C)=C/CO)C(C)(C)CCC1,112% (inactive)
25,CC(=O)Nc1cccc(Cl)c1C,106% (inactive)
26,COc1cc([C@@H]2c3cc4c(cc3[C@H](O)[C@H]3COC(=O)[C@H]23)OCO4)cc(OC)c1OC,-23.9% (active)

# Test system: K-562 leukemia
# Experiment: as above
# Conditions: 10 µM
row,SMILES,growth
1,Cc1ccccc1N=C(c1ccccc1)C1C(=O)c2ccccc2C1=O,61.8% (inactive)
2,O=C(O)C(c1ccccc1)C(O)c1ccccc1 (centres undefined),100% (inactive)
3,CC(C)(C)c1cc(O)c(C(C)(C)C)cc1O,96.7% (inactive)
4,CCCNc1ccc(C2=NCCCN2)cc1,89.8% (inactive)
5,O=C(O)c1cccc([N+](=O)[O-])c1O,106% (inactive)
6,O=[N+]([O-])c1ccc(N=Nc2ccccc2)cc1,87.2% (inactive)
7,CCn1c(=O)n(C)c2c(=O)n(C)c(=O)n(C)c21,107% (inactive)
8,C[C@@H](c1ccccc1)[C@@H](C(=O)O)c1ccccc1,110% (inactive)
9,Nc1ccc(CC(=O)O)c(N)c1,104% (inactive)
10,CN(C)c1ccc(CNC(C(=O)c2ccccc2)c2ccccc2)cc1 (centres undefined),94.8% (inactive)
11,S=C(Nc1ccccc1)N1CCCCC1,110% (inactive)
12,Nc1ccc(C(=O)c2ccc(N)c(Br)c2)cc1Br,15.7% (inactive)
13,O=C(N/N=C/c1ccccc1O)Nc1nn[nH]n1,128% (inactive)
14,c1ccc(/C(=N\N=C(/c2ccccc2)c2cccs2)c2cccs2)cc1,83.6% (inactive)
15,CCOC(=O)C(C#N)Cc1ccccc1 (centres undefined),125% (inactive)
16,Cc1nc2ccccc2c2nnc(SCC(=O)N(Cc3ccccc3)c3ccccc3)n12,85.9% (inactive)
17,CC1CCC(C(=O)O)N1 (centres undefined),98.4% (inactive)

# Test system: MALME-3M melanoma
# Experiment: as above
# Conditions: 10 µM
row,SMILES,growth
1,COCCCC/C(=N\OCCN)c1ccc(C(F)(F)F)cc1,112% (inactive)
2,O=C(O)C(c1ccccc1)C(O)c1ccccc1 (centres undefined),117% (inactive)
3,O=C(CCNNC(=O)c1ccncc1)NCc1ccccc1,110% (inactive)
4,O=[N+]([O-])c1ccc(O)c(S(=O)(=O)O)c1,127% (inactive)
5,O=[N+]([O-])c1ccc(N=Nc2ccccc2)cc1,101% (inactive)
6,O=C(CC(=O)c1ccccc1O)c1ccccc1,115% (inactive)
7,CCCCCCCCCCCCCCCCC1CC(=O)OC1=O (centres undefined),114% (inactive)
8,O=C1c2ccccc2C(=O)N1OCc1ccccc1,98.2% (inactive)
9,CC(=O)C1CCCCC1,107% (inactive)
10,Nc1ccc(CC(=O)O)c(N)c1,94.3% (inactive)
11,CN(C)c1ccc(CNC(C(=O)c2ccccc2)c2ccccc2)cc1 (centres undefined),94.2% (inactive)
12,CC(C)COC(=O)COC(=O)OCCOCCOC(=O)OCC(=O)OCC(C)C,104% (inactive)
13,S=C(Nc1ccccc1)N1CCCCC1,107% (inactive)
14,O=C(O)CCCc1ccccc1,118% (inactive)
15,COc1cc(OC)c2ccc(=O)oc2c1,136% (inactive)
16,Cc1cc(=O)[nH]c(NN=C2CCCC2)n1,108% (inactive)
17,Nc1ccc(C(=O)c2ccc(N)c(Br)c2)cc1Br,78.8% (inactive)
18,CCCC(=O)c1cc(C)ccc1OC,135% (inactive)
19,Nc1ccc(NC(=O)c2cccc(N)c2)cc1,85.7% (inactive)
20,CCOC(=O)/C(C#N)=C/c1cccc(C)c1,96% (inactive)
21,COC(=O)Nc1nc2ccc(C(=O)c3cccs3)cc2[nH]1,36.2% (inactive)
22,CCOC(=O)C(C#N)Cc1ccccc1 (centres undefined),136% (inactive)
23,CC1=C(/C=C/C(C)=C/C=C/C(C)=C/CO)C(C)(C)CCC1,120% (inactive)
24,CC(=O)Nc1cccc(Cl)c1C,101% (inactive)
25,COc1cc([C@@H]2c3cc4c(cc3[C@H](O)[C@H]3COC(=O)[C@H]23)OCO4)cc(OC)c1OC,54.2% (inactive)
26,CC1CCC(C(=O)O)N1 (centres undefined),102% (inactive)

# — PubChem BioAssay (NCI)
